# Experimental data taken from PMC7862700, “An all-to-all approach to the identification of sequence-specific readers for epigenetic DNA modifications on cytosine”.
# Legend:
# Assay in all cases: DAPPL (digital affinity profiling via proximity ligation, sequencing); 10 mM Tris-HCl pH 7.5, 50 mM NaCl, 1 mM DTT, 4% glycerol, room temperature, 30 min; GST-TFs on glutathione beads, 16-mer random dsDNA library, 0.1% formaldehyde crosslink after washing; high values mean tight binding
# FLI1 = target: T1, FLI1 (Homo sapiens, UniProt Q01543 1-452); conditions: protein: recombinant; tags: N-terminal GST; dsDNA, one strand shown
# T1 sequence: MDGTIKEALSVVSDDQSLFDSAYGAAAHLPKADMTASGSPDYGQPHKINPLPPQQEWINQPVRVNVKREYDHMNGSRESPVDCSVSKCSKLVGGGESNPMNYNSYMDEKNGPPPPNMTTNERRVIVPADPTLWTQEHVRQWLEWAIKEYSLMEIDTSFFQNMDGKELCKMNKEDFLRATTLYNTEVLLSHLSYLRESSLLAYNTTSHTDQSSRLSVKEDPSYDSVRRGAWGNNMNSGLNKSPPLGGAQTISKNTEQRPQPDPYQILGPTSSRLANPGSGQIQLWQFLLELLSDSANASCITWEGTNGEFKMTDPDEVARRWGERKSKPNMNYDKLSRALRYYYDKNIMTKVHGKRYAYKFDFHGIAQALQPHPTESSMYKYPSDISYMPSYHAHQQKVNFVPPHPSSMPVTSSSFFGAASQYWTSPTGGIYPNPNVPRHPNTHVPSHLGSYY
# Procedure, shortened: (§1)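 Beads coated with glutathione captured GST-fused human transcription factors that had been expressed in yeast, and the factors were then given DNA barcodes and pooled with a tag-only sample. The pools were incubated with 200 nmole of a random double-stranded 16-mer DNA library in Tris/NaCl/DTT/glycerol buffer for 30 min at room temperature, washed, crosslinked with 0.1% formaldehyde and proximity-ligated with BsaI/T4 ligase at 37 °C for 1 h. PCR amplification and Illumina NextSeq500 sequencing came last. Binding signal is each hexamer's read frequency for a factor divided by its frequency for the tag-only sample.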
# ELK1 = target: T2, ELK1 (Homo sapiens, UniProt P19419 1-428); conditions: protein: recombinant; tags: N-terminal GST; dsDNA, one strand shown
# T2 sequence: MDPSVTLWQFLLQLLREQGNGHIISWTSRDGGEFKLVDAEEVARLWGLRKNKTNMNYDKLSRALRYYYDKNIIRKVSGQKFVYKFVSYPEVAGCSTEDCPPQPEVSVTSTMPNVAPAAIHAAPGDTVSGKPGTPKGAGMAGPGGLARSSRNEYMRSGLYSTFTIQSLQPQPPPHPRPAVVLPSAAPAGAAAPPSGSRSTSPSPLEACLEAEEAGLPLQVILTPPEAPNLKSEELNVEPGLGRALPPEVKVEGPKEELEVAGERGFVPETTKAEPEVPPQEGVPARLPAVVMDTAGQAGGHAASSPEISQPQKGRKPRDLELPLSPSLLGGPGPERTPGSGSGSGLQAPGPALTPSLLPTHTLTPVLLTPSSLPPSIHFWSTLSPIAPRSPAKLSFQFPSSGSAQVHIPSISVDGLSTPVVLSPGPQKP
# Procedure, shortened: as §1
# GABPA = target: T3, GABPA (Homo sapiens, UniProt Q06546 1-454); conditions: protein: recombinant; tags: N-terminal GST; dsDNA, one strand shown
# T3 sequence: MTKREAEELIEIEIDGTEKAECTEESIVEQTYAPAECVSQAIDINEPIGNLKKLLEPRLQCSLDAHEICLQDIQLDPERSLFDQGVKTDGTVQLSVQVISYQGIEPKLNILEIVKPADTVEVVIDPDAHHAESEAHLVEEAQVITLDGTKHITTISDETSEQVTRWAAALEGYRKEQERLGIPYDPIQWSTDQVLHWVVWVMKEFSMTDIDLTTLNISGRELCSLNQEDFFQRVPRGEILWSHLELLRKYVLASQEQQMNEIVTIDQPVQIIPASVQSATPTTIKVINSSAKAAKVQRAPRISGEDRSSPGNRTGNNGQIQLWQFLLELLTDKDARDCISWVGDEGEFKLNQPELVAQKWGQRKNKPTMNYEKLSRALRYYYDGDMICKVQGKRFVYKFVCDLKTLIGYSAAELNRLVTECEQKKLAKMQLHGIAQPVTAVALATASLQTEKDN
# Procedure, shortened: as §1
# ERG = target: T4, ERG (Homo sapiens, UniProt P11308 1-479); conditions: protein: recombinant; tags: N-terminal GST; dsDNA, one strand shown
# T4 sequence: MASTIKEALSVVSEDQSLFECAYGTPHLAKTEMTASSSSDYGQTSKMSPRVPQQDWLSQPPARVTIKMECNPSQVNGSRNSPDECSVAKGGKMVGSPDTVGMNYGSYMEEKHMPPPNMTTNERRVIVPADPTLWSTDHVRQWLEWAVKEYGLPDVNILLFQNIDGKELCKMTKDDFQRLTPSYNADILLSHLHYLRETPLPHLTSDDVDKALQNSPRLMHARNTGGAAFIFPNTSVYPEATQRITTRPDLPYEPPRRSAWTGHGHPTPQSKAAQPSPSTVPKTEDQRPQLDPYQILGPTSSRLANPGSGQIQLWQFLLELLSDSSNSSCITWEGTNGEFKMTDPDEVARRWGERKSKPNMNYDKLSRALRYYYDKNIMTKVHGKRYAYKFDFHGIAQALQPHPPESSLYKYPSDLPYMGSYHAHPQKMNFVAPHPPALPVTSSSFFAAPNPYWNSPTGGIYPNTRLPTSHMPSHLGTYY
# Procedure, shortened: as §1
# ELF1 = ELF1 (Homo sapiens, UniProt P32519 1-619); conditions: protein: recombinant; tags: N-terminal GST; dsDNA, one strand shown
# Procedure, shortened: as §1
# EHF = target: T5, EHF (Homo sapiens, UniProt Q9NZC4 1-300); conditions: protein: recombinant; tags: N-terminal GST; dsDNA, one strand shown
# T5 sequence: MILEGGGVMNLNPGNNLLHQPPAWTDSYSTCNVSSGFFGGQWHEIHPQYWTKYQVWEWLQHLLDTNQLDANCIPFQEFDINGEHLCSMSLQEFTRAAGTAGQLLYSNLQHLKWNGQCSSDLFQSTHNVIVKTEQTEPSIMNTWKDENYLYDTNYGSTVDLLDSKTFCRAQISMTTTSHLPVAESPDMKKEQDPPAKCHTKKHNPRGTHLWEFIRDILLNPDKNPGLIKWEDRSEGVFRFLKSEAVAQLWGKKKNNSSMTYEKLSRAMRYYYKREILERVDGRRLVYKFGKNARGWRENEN
# Procedure, shortened: as §1
# SPI1 = SPI1 (Homo sapiens, UniProt P17947 1-270); conditions: protein: recombinant; tags: N-terminal GST; dsDNA, one strand shown
# Procedure, shortened: as §1
# SPIB = SPIB (Homo sapiens, UniProt Q01892 1-262); conditions: protein: recombinant; tags: N-terminal GST; dsDNA, one strand shown
# Procedure, shortened: as §1
# ELK3 = target: T6, ELK3 (Homo sapiens, UniProt P41970 1-407); conditions: protein: recombinant; tags: N-terminal GST; dsDNA, one strand shown
# T6 sequence: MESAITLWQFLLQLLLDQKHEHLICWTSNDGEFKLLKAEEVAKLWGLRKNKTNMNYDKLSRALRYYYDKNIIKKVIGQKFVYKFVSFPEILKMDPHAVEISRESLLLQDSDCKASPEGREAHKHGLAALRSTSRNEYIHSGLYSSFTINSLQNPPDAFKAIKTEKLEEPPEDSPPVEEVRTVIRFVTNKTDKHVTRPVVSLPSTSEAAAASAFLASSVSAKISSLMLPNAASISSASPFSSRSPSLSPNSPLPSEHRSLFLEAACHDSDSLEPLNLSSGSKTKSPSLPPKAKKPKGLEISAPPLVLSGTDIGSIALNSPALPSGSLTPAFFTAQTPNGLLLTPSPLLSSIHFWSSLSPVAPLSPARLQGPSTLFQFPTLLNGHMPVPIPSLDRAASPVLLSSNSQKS
# Procedure, shortened: as §1
# FEV = target: T7, FEV (Homo sapiens, UniProt Q99581 1-238); conditions: protein: recombinant; tags: N-terminal GST; dsDNA, one strand shown
# T7 sequence: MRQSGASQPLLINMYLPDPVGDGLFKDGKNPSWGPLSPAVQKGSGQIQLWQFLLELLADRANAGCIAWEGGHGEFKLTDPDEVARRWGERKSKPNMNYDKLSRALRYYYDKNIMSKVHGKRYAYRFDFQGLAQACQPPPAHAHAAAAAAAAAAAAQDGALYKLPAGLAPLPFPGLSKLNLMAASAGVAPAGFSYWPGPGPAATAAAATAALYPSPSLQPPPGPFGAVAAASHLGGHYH
# Procedure, shortened: as §1
# ETV5 = ETV5 (Homo sapiens, UniProt P41161 1-510); conditions: protein: recombinant; tags: N-terminal GST; dsDNA, one strand shown
# Procedure, shortened: as §1
# HSF1 = HSF1 (Homo sapiens, UniProt Q00613 1-529); conditions: protein: recombinant; tags: N-terminal GST; chain copies: 3; dsDNA, one strand shown
# Procedure, shortened: as §1
# SPIC = target: T8, SPIC (Homo sapiens, UniProt Q8N5J4 1-248); conditions: protein: recombinant; tags: N-terminal GST; dsDNA, one strand shown
# T8 sequence: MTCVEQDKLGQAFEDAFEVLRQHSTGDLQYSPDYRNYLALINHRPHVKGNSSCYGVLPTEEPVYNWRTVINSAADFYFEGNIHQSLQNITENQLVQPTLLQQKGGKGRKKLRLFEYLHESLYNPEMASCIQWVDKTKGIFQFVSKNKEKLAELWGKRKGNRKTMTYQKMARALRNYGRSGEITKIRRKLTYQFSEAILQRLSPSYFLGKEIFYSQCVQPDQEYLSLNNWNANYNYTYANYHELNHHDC
# Procedure, shortened: as §1
# ELF4 = ELF4 (Homo sapiens, UniProt Q99607 1-663); conditions: protein: recombinant; tags: N-terminal GST; dsDNA, one strand shown
# Procedure, shortened: as §1
# ELK4 = target: T9, ELK4 (Homo sapiens, UniProt P28324-2 1-405); conditions: protein: recombinant; tags: N-terminal GST; dsDNA, one strand shown
# T9 sequence: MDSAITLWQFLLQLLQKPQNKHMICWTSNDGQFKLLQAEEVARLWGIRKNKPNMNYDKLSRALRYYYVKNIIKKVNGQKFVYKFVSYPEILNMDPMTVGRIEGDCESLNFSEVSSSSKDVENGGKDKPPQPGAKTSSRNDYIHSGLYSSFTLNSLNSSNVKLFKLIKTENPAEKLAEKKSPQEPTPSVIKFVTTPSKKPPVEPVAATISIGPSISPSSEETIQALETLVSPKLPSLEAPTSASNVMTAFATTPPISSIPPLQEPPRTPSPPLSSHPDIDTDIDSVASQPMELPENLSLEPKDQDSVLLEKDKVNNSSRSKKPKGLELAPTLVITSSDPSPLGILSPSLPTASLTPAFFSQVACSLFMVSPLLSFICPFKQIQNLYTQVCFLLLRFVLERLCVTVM
# Procedure, shortened: as §1
# ETV2 = target: T10, ETV2 (Homo sapiens, UniProt O00321 1-342); conditions: protein: recombinant; tags: N-terminal GST; dsDNA, one strand shown
# T10 sequence: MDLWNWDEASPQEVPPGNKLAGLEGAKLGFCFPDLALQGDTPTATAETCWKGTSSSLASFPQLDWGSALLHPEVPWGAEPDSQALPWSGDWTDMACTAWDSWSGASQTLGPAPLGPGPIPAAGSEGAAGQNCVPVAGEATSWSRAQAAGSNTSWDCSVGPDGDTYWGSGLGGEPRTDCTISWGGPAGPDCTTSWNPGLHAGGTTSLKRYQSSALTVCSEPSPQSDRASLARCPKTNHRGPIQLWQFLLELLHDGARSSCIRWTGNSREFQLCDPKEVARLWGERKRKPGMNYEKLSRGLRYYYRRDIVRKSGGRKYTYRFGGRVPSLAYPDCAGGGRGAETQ
# Procedure, shortened: as §1
# ELF3 = target: T11, ELF3 (Homo sapiens, UniProt P78545 1-371); conditions: protein: recombinant; tags: N-terminal GST; dsDNA, one strand shown
# T11 sequence: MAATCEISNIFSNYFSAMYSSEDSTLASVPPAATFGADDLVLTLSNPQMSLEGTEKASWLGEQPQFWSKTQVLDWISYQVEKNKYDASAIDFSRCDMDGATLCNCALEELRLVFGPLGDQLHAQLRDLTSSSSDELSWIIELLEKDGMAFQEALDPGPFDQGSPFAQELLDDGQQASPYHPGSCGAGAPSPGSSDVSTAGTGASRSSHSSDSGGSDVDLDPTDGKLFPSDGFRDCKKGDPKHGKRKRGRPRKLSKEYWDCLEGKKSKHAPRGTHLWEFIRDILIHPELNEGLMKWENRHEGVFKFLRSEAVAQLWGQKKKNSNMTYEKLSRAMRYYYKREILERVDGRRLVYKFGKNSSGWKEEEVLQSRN
# Procedure, shortened: as §1
# CRX = CRX (Homo sapiens, UniProt O43186 1-299); conditions: protein: recombinant; tags: N-terminal GST; dsDNA, one strand shown
# Procedure, shortened: as §1
# ETV1 = ETV1 (Homo sapiens, UniProt P50549 1-477); conditions: protein: recombinant; tags: N-terminal GST; dsDNA, one strand shown
# Procedure, shortened: as §1
# Chain of CRX (O43186 whole entry): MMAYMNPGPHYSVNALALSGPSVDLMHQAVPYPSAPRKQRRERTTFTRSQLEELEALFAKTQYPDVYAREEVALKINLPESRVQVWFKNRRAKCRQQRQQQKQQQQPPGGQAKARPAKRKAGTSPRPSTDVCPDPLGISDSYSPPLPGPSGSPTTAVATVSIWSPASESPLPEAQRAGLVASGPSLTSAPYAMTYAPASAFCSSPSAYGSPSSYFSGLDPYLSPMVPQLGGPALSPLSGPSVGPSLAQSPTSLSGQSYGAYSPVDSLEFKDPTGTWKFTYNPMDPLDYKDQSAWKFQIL
# Chain of ETV5 (P41161 whole entry): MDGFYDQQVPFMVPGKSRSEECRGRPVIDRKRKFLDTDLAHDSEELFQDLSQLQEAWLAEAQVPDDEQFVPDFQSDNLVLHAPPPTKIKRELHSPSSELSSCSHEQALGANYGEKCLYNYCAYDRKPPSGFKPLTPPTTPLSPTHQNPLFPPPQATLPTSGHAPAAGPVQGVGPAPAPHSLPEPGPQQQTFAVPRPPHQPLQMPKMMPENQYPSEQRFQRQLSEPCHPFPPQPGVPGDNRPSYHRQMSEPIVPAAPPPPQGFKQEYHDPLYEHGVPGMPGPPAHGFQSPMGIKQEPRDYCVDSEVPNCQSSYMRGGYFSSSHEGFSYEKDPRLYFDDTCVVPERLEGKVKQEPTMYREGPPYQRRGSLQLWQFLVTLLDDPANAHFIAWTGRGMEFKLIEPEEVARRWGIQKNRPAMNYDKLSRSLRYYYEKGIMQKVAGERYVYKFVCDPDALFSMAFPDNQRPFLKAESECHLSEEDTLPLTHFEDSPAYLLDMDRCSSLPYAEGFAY
# Chain of ELF4 (Q99607 whole entry): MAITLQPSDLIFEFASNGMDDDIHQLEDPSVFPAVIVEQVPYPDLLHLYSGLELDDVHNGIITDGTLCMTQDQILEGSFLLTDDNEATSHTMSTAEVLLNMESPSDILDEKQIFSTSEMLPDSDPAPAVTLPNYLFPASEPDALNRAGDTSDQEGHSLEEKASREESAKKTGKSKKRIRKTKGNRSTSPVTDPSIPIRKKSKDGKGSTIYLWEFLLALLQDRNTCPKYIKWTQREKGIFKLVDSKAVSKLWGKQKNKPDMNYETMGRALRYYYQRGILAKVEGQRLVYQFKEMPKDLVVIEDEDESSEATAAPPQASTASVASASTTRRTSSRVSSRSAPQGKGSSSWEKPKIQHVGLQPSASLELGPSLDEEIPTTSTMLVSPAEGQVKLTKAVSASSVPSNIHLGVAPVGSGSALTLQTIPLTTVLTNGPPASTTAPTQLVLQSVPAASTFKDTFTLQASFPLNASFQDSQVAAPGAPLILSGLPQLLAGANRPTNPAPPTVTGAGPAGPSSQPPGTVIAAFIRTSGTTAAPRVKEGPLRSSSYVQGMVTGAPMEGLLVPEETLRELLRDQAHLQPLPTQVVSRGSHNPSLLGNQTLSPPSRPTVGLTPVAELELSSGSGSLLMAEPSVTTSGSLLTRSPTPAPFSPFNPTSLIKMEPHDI
# Chain of SPIB (Q01892 whole entry): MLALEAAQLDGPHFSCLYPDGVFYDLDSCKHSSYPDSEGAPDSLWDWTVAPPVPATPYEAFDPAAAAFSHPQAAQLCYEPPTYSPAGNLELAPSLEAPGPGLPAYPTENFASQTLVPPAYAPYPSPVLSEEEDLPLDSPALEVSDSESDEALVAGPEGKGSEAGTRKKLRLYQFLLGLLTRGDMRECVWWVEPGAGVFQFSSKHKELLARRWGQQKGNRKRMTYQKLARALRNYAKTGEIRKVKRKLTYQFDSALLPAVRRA
# Chain of ELF1 (P32519 whole entry): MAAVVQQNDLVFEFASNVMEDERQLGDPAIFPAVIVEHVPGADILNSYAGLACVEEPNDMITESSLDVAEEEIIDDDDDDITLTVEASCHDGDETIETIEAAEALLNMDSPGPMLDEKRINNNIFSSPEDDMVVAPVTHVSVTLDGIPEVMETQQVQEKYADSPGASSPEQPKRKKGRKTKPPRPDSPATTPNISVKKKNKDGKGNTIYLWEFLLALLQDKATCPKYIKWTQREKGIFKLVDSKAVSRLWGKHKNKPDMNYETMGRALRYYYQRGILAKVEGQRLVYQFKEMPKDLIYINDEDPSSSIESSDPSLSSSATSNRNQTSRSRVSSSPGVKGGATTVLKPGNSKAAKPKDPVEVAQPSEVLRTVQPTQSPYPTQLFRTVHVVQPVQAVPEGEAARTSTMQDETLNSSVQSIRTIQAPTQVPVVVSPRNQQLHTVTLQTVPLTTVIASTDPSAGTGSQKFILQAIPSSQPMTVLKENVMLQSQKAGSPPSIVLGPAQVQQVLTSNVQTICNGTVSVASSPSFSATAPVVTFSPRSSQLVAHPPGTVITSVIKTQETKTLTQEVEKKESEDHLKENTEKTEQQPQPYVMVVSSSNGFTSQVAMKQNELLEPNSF
# Chain of ETV1 (P50549 whole entry): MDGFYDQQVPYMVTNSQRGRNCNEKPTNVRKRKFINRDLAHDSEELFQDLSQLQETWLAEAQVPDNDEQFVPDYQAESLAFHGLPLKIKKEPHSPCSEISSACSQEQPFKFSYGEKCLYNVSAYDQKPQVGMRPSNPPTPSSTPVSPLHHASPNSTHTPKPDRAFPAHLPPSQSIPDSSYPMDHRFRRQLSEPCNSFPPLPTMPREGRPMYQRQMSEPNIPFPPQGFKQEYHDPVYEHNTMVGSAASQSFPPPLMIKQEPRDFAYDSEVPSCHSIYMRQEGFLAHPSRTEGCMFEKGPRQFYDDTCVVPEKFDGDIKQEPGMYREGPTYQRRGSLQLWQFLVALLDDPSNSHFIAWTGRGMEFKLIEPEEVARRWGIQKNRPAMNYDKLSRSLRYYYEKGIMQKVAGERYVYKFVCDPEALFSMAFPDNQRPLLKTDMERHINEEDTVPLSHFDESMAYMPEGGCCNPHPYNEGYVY
# Chain of HSF1 (Q00613 whole entry): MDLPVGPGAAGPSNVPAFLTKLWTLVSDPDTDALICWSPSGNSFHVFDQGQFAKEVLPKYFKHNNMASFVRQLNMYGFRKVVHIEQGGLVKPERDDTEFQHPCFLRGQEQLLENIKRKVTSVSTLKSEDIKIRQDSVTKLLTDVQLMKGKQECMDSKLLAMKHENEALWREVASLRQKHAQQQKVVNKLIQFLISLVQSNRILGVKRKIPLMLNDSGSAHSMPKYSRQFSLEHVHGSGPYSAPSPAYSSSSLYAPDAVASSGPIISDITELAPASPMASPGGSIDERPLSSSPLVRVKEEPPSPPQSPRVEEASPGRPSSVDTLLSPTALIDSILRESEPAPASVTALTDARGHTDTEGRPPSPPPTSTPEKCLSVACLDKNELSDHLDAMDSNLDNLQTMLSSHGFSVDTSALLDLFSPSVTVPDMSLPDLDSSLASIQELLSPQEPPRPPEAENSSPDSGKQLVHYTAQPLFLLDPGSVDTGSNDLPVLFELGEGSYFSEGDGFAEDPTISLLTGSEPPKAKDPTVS
sequence,measurement,setting,value
TTAACC,binding signal,FLI1,"1.2 fold enrichment (6-mer frequency, TF over GST control)"
same,binding signal,ELK1,"1.25 fold enrichment (6-mer frequency, TF over GST control)"
same,binding signal,GABPA,"1.18 fold enrichment (6-mer frequency, TF over GST control)"
same,binding signal,ERG,"1.21 fold enrichment (6-mer frequency, TF over GST control)"
same,binding signal,ELF1,"1.31 fold enrichment (6-mer frequency, TF over GST control)"
same,binding signal,EHF,"1.24 fold enrichment (6-mer frequency, TF over GST control)"
same,binding signal,SPI1,"1.23 fold enrichment (6-mer frequency, TF over GST control)"
same,binding signal,SPIB,"1.33 fold enrichment (6-mer frequency, TF over GST control)"
same,binding signal,ELK3,"1.3 fold enrichment (6-mer frequency, TF over GST control)"
same,binding signal,FEV,"1.29 fold enrichment (6-mer frequency, TF over GST control)"
same,binding signal,ETV5,"1.22 fold enrichment (6-mer frequency, TF over GST control)"
same,binding signal,HSF1,"1.8 fold enrichment (6-mer frequency, TF over GST control)"
same,binding signal,SPIC,"1.26 fold enrichment (6-mer frequency, TF over GST control)"
same,binding signal,ELF4,"1.32 fold enrichment (6-mer frequency, TF over GST control)"
same,binding signal,ELK4,"1.31 fold enrichment (6-mer frequency, TF over GST control)"
same,binding signal,ETV2,"1.36 fold enrichment (6-mer frequency, TF over GST control)"
same,binding signal,ELF3,"1.27 fold enrichment (6-mer frequency, TF over GST control)"
same,binding signal,CRX,"2.67 fold enrichment (6-mer frequency, TF over GST control)"
same,binding signal,ETV1,"1.28 fold enrichment (6-mer frequency, TF over GST control)"
